Pol III holo inh – inhibitors of bacterial DNA polymerase III holoenzyme. reconstituted DNA polymerase III holoenzyme replication, biochemical. Potency, µM (top dose mostly 57.1 µM), for the others: at the top dose activity change, negative = inhibition. 0.25% of 71,000 active; note: potency is the fitted concentration of half-maximal effect; % is set by controls: 0 for no effect and ±100 for the full control effect
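Reconstituted *E. coli* holoenzyme (0.35 nM Pol III, 1 nM beta, 154 nM SSB, 2 nM primase) was preincubated with compound for 15 min at RT. Synthesis on 1.4 nM ssM13Gori ran 35 min, then was stopped with PicoGreen/EDTA and read as dsDNA fluorescence.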
YjeE inh – inhibitors of E. coli YjeE (TsaE). P0AF67. purified YjeE enzyme, qHTS inhibition assay. Potency, µM. 0.05% of 71,000 active. AID 605
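Fluorescence polarization of a BODIPY Texas Red–ADP probe (2 uM) bound to purified YjeE (10 uM) was read after 15 min room-temperature incubation with compounds. Loss of polarization marks inhibitors; ADP serves as titrated control.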
p53ts 39C kill – kills p53ts cells at the nonpermissive temperature; 1.5% of 130,000 active; H1299-p53A138V viability at 39C, ATP luminescence, 24 h; Potency, µM (titrated, usually from 46.1 µM), for the others: top-dose activity change, negative = cell killing, usual class: cytotoxic; AID 902; note: potency is the fitted concentration of half-maximal effect; % is set by controls: 0 for no effect and ±100 for the full control effect; nearly all actives have a fitted effect of over 55% in size
Tau filament bind – binders of human tau filaments. P10636. recombinant tau filaments, thioflavin S fluorescence, 15 h; filaments grown with octadecylsulfate alongside compound. Potency, µM (doses to about 57.1 µM), for the others: at the top dose activity change, negative = inhibition. 2% of 71,000 active. AID 596;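 note: potency is the fitted concentration of half-maximal effect; % is set by controls: 0 for no effect and ±100 for the full control effect; actives lower thioflavin S fluorescence by blocking filaments or displacing dye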
Target sequence (P10636 whole entry, looked up): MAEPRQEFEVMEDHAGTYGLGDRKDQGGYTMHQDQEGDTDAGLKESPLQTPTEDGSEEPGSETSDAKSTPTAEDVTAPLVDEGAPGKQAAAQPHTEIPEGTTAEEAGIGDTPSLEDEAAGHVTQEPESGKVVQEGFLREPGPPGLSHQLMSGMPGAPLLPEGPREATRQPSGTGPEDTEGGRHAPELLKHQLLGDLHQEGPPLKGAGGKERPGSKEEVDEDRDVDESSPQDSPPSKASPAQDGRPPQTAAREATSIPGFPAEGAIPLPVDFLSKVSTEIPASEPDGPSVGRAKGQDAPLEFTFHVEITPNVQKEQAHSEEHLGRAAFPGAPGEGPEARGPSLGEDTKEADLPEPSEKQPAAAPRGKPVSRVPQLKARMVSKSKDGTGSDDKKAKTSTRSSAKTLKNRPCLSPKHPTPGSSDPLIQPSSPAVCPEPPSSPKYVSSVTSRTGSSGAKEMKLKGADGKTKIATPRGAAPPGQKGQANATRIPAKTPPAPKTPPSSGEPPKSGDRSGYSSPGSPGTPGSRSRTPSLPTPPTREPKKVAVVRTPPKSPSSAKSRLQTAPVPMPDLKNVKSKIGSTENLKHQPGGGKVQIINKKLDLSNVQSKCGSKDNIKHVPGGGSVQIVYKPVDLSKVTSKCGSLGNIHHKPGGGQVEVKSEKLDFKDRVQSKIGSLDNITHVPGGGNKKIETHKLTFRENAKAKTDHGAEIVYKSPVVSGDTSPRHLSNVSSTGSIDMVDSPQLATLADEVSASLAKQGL
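Tau 2 uM in ThS buffer dispensed; compound added; 60 uM ODS added (finals 1 uM tau, 30 uM ODS); 15 h 37 C; fluor ex450/em510.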
p53ts 32C tox – cytotoxicity in p53ts cells at permissive temperature. H1299-p53A138V at 32C, ATP luminescence viability, 24 h. Potency, µM (doses to about 46.1 µM), without a hit: top-dose activity change, negative = cytotoxicity, hits mostly cytotoxic. 0.93% of 130,000 active;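 note: potency is the fitted concentration of half-maximal effect; 0% = DMSO and -100% = full killing by reference compound; nearly all actives have a fitted effect of over 55% in size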
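H1299-p53 A138V cells (temperature-sensitive p53) exposed 24 h to up to 46 uM compound at 32C, where p53 is wild-type in conformation. Viability read as ATP luminescence and normalised to DMSO and 100 uM tamoxifen. AC50 fitted with the Hill equation.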
ERK AVP inh – inhibitors of vasopressin-stimulated ERK signaling pathway; HEK293-V1b, vasopressin-stimulated pERK AlphaScreen; Potency, µM (series often up to 57.5 µM), without a hit: at the top dose activity, negative = inhibition, usual class: inhibitors; 0.99% of 72,000 active; AID 995; note: potency is the fitted concentration of half-maximal effect; % is set by controls: 0 for no effect and ±100 for the full control effect; nearly all actives have a fitted effect of over 55% in size
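HEK293 cells stably expressing V1b receptor, preincubated 30 min at 37 °C with compound, then stimulated 5 min with 25 nM vasopressin. Phospho-ERK by AlphaScreen SureFire after 5 h RT; normalized to DMSO and vasopressin; AC50 by Hill fit.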
* hit, by the source's call; i = inactive; ? = inconclusive; . = not tested or not shown; ! = a repeat was not active; [ ] = another dose, or the depositor's remark. Sampled rows, rich in hits. Any-hit rate of the full collection: about 3.2%. Calls come from the whole dose curve; as a rule, active = well fitted curve in the direction sought with a large enough effect; inconclusive = small, poorly fitted or top-dose-only effect, or another doubt; inactive = no such curve, though single readings can be large; an effect the other way counts as inactive or inconclusive.

SMILES | Pol III holo inh | YjeE inh | p53ts 39C kill | Tau filament bind | p53ts 32C tox | ERK AVP inh
O=C(/C=C/Nc1cccc(O)c1)c1ccccc1 | -4.2% | i | 7.94µM* | -5.1% | 3.98µM* | ?
CNCC[C@H](Oc1ccccc1C)c1ccccc1 | -7.3% | i | 12.6µM* | -9.5% | -18.0% | 7.1%
Cc1cccc(N/C=C/C(=O)c2cccs2)c1C | . | . | 10µM* | . | . | .
Oc1ccccc1C1=Nc2nc3ccccc3n2C(c2ccccc2)C1 (stereo not given) | 10.7% | i | -24.9% | 7.94µM* | ? | -14.4%
COc1ccc(Nc2ncnc3onc(-c4ccc(Cl)cc4)c23)cc1Cl | . | . | ? | . | 19.9% | .
COc1ccccc1OCc1ccc(C(=O)Nc2ccncc2)o1 | -7.8% | i | 8.2% | -6.8% | 9.0% | 15.8µM*
ICCc1ccccc1 | -4.6% | i | -13.3% | 2.4% | -16.5%[1.84 µM] | 44.2%
CCc1nnc(NC(=O)CSc2nc3c(cc2C#N)CCC3)s1 | -0.2% | i | 2µM* | 9.5% | 2µM* | -4.8%
Cc1ccc(-n2nc3c(N4CCCC(C(=O)NCc5ccc(Cl)cc5)C4)nnc(C)c3c2C)cc1 (stereo not given) | . | . | -16.8% | . | -0.7% | .
CSc1nc(N)c2ncn([C@H]3O[C@H](COP(=O)(O)OP(=O)(O)O)[C@@H](O)[C@@H]3O)c2n1 | -3.0% | 50.1µM* | -0.6% | ? | 4.7% | 5.8%
O=C1C[C@@H](c2ccc(O)cc2)Oc2cc(O)cc(O)c21 | -4.7% | i | 11.9%[20.6 µM] | ? | 16.4%[20.6 µM] | 1.5%[25.7 µM]
COCc1nnc(NC(=O)c2sc3ccccc3c2Cl)s1 | -4.9% | i | 15.8µM* | 13.7% | ? | 8.7%
CCOc1ccccc1C1CC(=O)Nc2cc3c(cc21)OCCO3 (stereo not given) | 1.5% | i | -6.7% | 30.0% | 9.7% | -27.1%
CCC(=O)c1ccc(N2CCN(C(=O)COc3ccc(F)cc3)CC2)c(F)c1 | -2.2%[11.4 µM] | i | -2.9% | 29.0%[11.4 µM] | -3.5% | 3.16µM*
CC(=O)c1ccc(NC(=O)c2nc3ccccc3n(C)c2=O)cc1 | . | . | 2.51µM* | . | 2.51µM* | .
Cc1nn(-c2nc3ccccc3s2)c(C)c1Oc1ccccc1O | 15.0% | i | ? | 127.8% | 12.6µM* | ?
O=C1Cc2c([nH]c3ccc(Br)cc23)-c2ccccc2N1 | -5.1% | i | ? | 31.6µM*! | ? | -46.3%
CCOC(=O)c1cccc(NC(=O)C(CC(C)C)N2Cc3ccccc3C2=O)c1 (stereo not given) | . | . | . | . | 9.9% | .
COc1ccc(CCN2C(=O)NC(NC(=O)c3ccccc3OC)(C(F)(F)F)C2=O)cc1OC (stereo not given) | . | . | 9.4% | . | -5.6% | .
Cc1ccc(C2C(C#N)=C(N)Oc3n[nH]c(-c4cccs4)c32)cc1 (stereo not given) | . | . | -3.0% | . | -5.9% | .
COc1cccc(-c2cc(C(F)(F)F)n3nc(N)nc3n2)c1 | 2.2% | i | -9.0% | -12.0% | -5.1% | 1.8%
Cc1nc(N)nc2ccccc12 | -3.0%[11.4 µM] | i | -0.5%[9.22 µM] | -2.1%[11.4 µM] | 3.0%[9.22 µM] | -12.4%[11.5 µM]
CCN(CC)S(=O)(=O)c1cc(C(=O)Nc2ccccc2C(=O)O)ccc1OC | -11.6% | i | ? | 10.2% | 12.6µM* | 15.4%
NC(=O)c1ccccc1NS(=O)(=O)c1cccs1 | 0.6% | i | 3.8% | 7.9% | -1.1% | -11.5%
CCCCn1c(=O)c2oc3ccccc3c2n(Cc2ccccc2C)c1=O | . | . | 1.1% | . | 7.5% | .
SMILES | Pol III holo inh | YjeE inh | p53ts 39C kill | Tau filament bind | p53ts 32C tox | ERK AVP inh
N=c1n(CCN2CCCCC2)c2ccccc2n1CC(O)COc1ccc(Cl)cc1Cl (stereo not given) | . | . | 3.16µM* | . | 22.4µM* | .
O=C(Cn1cc(SCc2c(F)cccc2Cl)c2ccccc21)N1CCCCCC1 | . | . | -3.8% | . | 2.8% | .
Cc1ccc(S(=O)(=O)N2C(=O)CCC2C(=O)NCc2ccco2)cc1 (stereo not given) | 1.7% | i | -1.0% | -6.3% | 5.3% | -0.8%
CCS(=O)(=O)Nc1cc(-c2cn3ccc(C)cc3n2)ccc1C | . | . | 12.6µM* | . | ? | .
COc1ccc(CNCCC(c2ccccc2)c2ccc3c(c2)OCO3)cc1 (stereo not given) | . | . | 15.8µM* | . | ? | .
CCOc1cccc(C2c3c(oc4cc(C)c(C)cc4c3=O)C(=O)N2CCCN(C)C)c1 (stereo not given) | -4.6% | i | 3.2% | 12.6µM* | 0.4% | -1.9%
Cc1[nH]n2c(=O)cc(C(C)C)nc2c1-c1ccccc1 | -10.7% | i | 12.6µM* | -12.2% | -29.3% | -11.3%
CCCCCCCCCCCC1=C(O)C(=O)C=C(O)C1=O | 6.31µM*! | i | 12.6µM* | 3.16µM* | 12.6µM* | 46.3%
Cc1nc2cnc(N3CCOCC3)nc2n(Cc2ccc(F)cc2)c1=O | -0.4% | i | 7.9% | 12.5% | 4.8% | -13.6%
CCCCCN=Cc1c(C)[nH]n(-c2nc3ccccc3s2)c1=O | -4.7%[11.4 µM] | i | 0.794µM* | 35.1%[11.4 µM] | 1µM* | -17.3%
CCOc1ccc(/C=C/c2nc(C#N)c(NCc3ccc(OC)cc3)o2)cc1 | . | . | -15.4% | . | -9.1% | .
CC1CCc2c(sc3nnn(CCCCOc4ccc(Cl)cc4)c(=O)c23)C1 (stereo not given) | . | . | 8.5% | . | -1.1% | .
CN1Cc2cc(C(=O)c3cc(Cl)cc(CSc4ncccn4)c3O)cnc2NC1=O | -6.4% | i | -19.0% | 15.8µM* | -10.5% | -29.0%
C=C1C(=O)O[C@H]2C[C@@]3(C)CCCC(=C)[C@@H]3C[C@H]12 | -0.7% | i | . | -9.6% | . | .
O=C(O)[C@@H]1CCCN1 | -0.8%[11.4 µM] | i | -1.4%[9.22 µM] | 10.5%[11.4 µM] | -6.5%[9.22 µM] | 24.5%[11.5 µM]
O=c1c2ccccc2nc(/C=C/c2ccccc2)n1CCc1ccccc1 | . | . | 2.6% | . | . | .
O=c1c(-c2cc(F)cc(F)c2)nc2cncnc2n1Cc1ccccc1 | -8.3% | i | -20.1% | 31.6µM* | -19.7% | ?
Oc1c(C(c2ccccc2)N2CCN(Cc3ccccc3)CC2)sc2nc(-c3ccco3)nn12 (stereo not given) | . | . | 19.3% | . | 0.9% | .
Cc1ccc(C)c(CN2C(=O)c3ccccc3S(=O)(=O)c3ccc(C(=O)NCCCN4CCCC(C)C4)cc32)c1 (stereo not given) | . | . | ? | . | -0.6% | .
COc1cccc(-c2nnc(-c3ccc(C)o3)o2)c1 | . | . | 11.2µM* | . | 12.6µM* | .
CCCCCS(=O)(=O)c1oc(-c2cccs2)nc1S(=O)(=O)c1ccc(C)cc1 | . | . | 3.16µM* | . | ? | .
CC1(C)[C@@H](O)CC[C@@]2(C)[C@H]1CC[C@]1(C)[C@H]2C(=O)C=C2[C@@H]3C[C@@](C)(C(=O)O)CC[C@]3(C)CC[C@@]21C | -7.5% | i | . | ? | . | .
Nc1ccc(-c2cnc(-c3ccc(N)cc3)nc2)cc1 | -9.4% | i | 10µM* | -7.2% | 10µM* | -6.5%
CCC(C)S(=O)(=O)c1oc(-c2ccc(F)cc2)nc1S(=O)(=O)c1ccc(F)cc1 (stereo not given) | . | . | 3.16µM* | . | 3.98µM* | .
CCc1ccc(CNC(=O)CN2C(=O)c3cccnc3Oc3ccc(Cl)cc32)cc1 | . | . | . | . | -8.9% | .

Assay outcomes from PubChem BioAssay.
